Sampled rows, rich in hits. Any-hit rate of the full collection: about 3.8%.
HepG2 tox-1 – counter-screen for TGF-b inhibitors: cytotoxicity in HepG2 cells; AID 588856; Potency, µM (series often up to 46.1 µM), inactives show at the highest dose activity change, negative = cytotoxicity, most hits filed as cytotoxic; actives 0.76% (n = 410,000); HepG2 CAGA-GFP viability, ATP luminescence, 18 h
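CellTiter-Glo luminescence gave cytotoxicity after 18 hours at 37 degrees C. The cells were HepG2 CAGA-GFP in 1% FBS DMEM, stimulated with 500 pg/mL TGF-beta after compound addition. %Activity was normalised to no-cell wells (complete cell-killing) and DMSO (no toxicity), and curves were fitted and classified.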
HT1080-NT tox – kills 2HG-producing HT-1080-NT fibrosarcoma cells; Potency, µM (titrated, usually from 46.1 µM), for inactives: at the top dose activity, negative = less viability, most hits filed as cytotoxic; actives 1.6% (n = 360,000); HT-1080-NT fibrosarcoma viability, CellTiter-Glo ATP luminescence, 48 h;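 note: NT is the 2HG producing partner of a matched IDH1 knockdown line; 0% = DMSO-treated cells and -100% = media-only wells without cells; nearly all actives have a fitted effect of over 55% in size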
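Fibrosarcoma NT cells, 750 per well in 5% FBS RPMI, were exposed to compound for 48 hours. Viability: CellTiter-Glo luminescence.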
TGFb inhibitor – blocks TGF-b signaling. Potency, µM (series often up to 46.1 µM), without a hit: at the top dose activity, negative = inhibition, actives largely listed as inhibitors. actives 1.2% (n = 410,000). AID 588855. HepG2 CAGA-GFP TGF-b/SMAD3 reporter, GFP fluorescence, 18 h; TGF-beta stimulated, 500 pg/mL final; note: % is set by controls: 0 for no effect and ±100 for the full control effect; nearly all actives have a fitted effect of over 65% in size
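HEPG2 CAGA-GFP cells (1000/well, DMEM with 1% FBS) were pre-incubated 2 h at 37 degrees C, given compound by pin tool, then stimulated with TGF-beta at 500 pg/mL final for 18 h before per-cell GFP fluorescence imaging.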
ATXN2 expr inh – ATXN2 expression inhibition. Potency, µM (series often up to 57 µM), for inactives: at the top dose activity change, negative = inhibition, usual class: inhibitors. HEK-293 ATXN2-luciferase reporter, luminescence, 24 h. AID 1745845. actives 0.72% (n = 360,000); note: % is set by controls: 0 for no effect and ±100 for the full control effect; nearly all actives have a fitted effect of over 55% in size
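ATXN2-luciferase reporter cells (luciferase flanked by upstream and downstream ATXN2 gene portions) were treated 24 h at 37 °C with compounds at up to 57 uM. SteadyGlo luminescence gave expression; GF-AFC fluorescence gave viability.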
HT1080 IDH1KD tx – HT-1080 IDH1 knockdown cell toxicity (counter line); actives 2% (n = 360,000); Potency, µM (top dose mostly 46.1 µM), without a hit: top-dose activity, negative = toxicity, actives largely listed as cytotoxic; HT-1080 IDH1 knockdown viability, ATP luminescence, 48 h;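 note: 0% = DMSO wells and -100% = cell-free medium wells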
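After a 2 h attachment period, IDH1KD HT-1080 cells took pin-transferred compound for 48 h at 37 °C; ATP-based luminescence after 10 min room-temperature reagent incubation reported viability.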
S2 tox – cell viability loss in ATXN counter-screen. S2 cells (HEK-293 line with an ATXN2-luciferase reporter) viability, CellTiter-Fluor protease fluorescence, 24 h. Potency, µM (titrated, usually from 56.7 µM), actives largely listed as cytotoxic. actives 0.49% (n = 400,000). AID 651635; note: nearly all actives have a fitted effect of over 40% in size
TGFb CAGA inh – TGF-b pathway inhibition, cherry-pick retest | shares compounds with TGFb inhibitor | HepG2 CAGA-GFP TGF-b reporter, GFP fluorescence, 18 h; cells stimulated with TGF-beta, 500 pg/mL | Potency, µM (titrated, usually from 46.1 µM), for the others: at the highest dose activity, negative = inhibition, hits mostly inhibitors | actives 63% (n = 1,600); note: % is set by controls: 0 for no effect and ±100 for the full control effect; nearly all actives have a fitted effect of over 65% in size
HepG2 tox-2 – counter-screen for TGF-b inhibitors: cytotoxicity in HepG2 cells; shares compounds with TGFb inhibitor; HepG2 CAGA-GFP viability, ATP luminescence, 18 h; cells stimulated with TGF-beta, 500 pg/mL; Potency, µM (series often up to 46.1 µM), without a hit: at the highest dose activity, negative = cytotoxicity, usual class: inhibitors; actives 27% (n = 1,600); note: % is set by controls: 0 for no effect and ±100 for the full control effect; nearly all actives have a fitted effect of over 70% in size
TGFb CCL64 inh – TGF-b inhibition, CCL64 orthogonal assay | CCL64 CAGA-GFP reporter, TGF-b stimulated, GFP fluorescence, 18 h | actives 41% (n = 1,600) | shares compounds with TGFb inhibitor | Potency, µM (titrated, usually from 46.1 µM), for inactives: at the highest dose activity, negative = inhibition, actives largely listed as inhibitors; note: nearly all actives have a fitted effect of over 65% in size
COP TGFb inh – validation of TGF-b inhibitors in HepG2 COP promoter reporter. shares compounds with TGFb inhibitor. HepG2 COP-GFP TGF-b reporter, GFP fluorescence, 18 h; cells stimulated by added recombinant TGF-beta. Potency, µM (doses to about 46.1 µM), inactives show top-dose activity, negative = inhibition, actives largely listed as inhibitors. actives 3% (n = 1,600); note: nearly all actives have a fitted effect of over 70% in size
Active calls of the source: *; i = inactive; u = inconclusive; x = no result given. Calls come from the whole dose curve; as a rule, active = well fitted curve in the direction sought with a large enough effect; inconclusive = small, poorly fitted or top-dose-only effect, or another doubt; inactive = no such curve, though single readings can be large; an effect the other way counts as inactive or inconclusive. Potency is the fitted concentration of half-maximal effect.

SMILES	HepG2 tox-1	HT1080-NT tox	TGFb inhibitor	ATXN2 expr inh	HT1080 IDH1KD tx	S2 tox	TGFb CAGA inh	HepG2 tox-2	TGFb CCL64 inh	COP TGFb inh
O=C(COc1ccc(-c2nnc(N3CCCCC3)c3ccccc23)cc1)N1CCCCC1	-32%	-23%	18µM*	-26%	u	i	23µM*	-20%	-35%	2%
N#C/C(=C\Nc1ccc2cn[nH]c2c1)c1nc(-c2ccccc2)cs1	-14%	u	0%	-22%	u	i	x	x	x	x
CCC1=Nc2cc(C(=O)NCc3ccco3)ccc2Sc2ccc(C)cc21	-25%	1.3µM*	u	-5%	1.3µM*	i	2.3µM*	-18%	1.5µM*	11%
COCCNc1nc(NCc2cccs2)nc2ccsc12	-12%	19%	13µM*	-7%	15%	i	6.5µM*	u	u	42%
COc1ccc(CN2CCN(c3ncnc4scc(-c5ccc(F)cc5)c34)CC2)cc1	-26%	23%	11µM*	u	21%	i	21µM*	u	u	41%
CN(C)S(=O)(=O)c1cc(NC(=O)CSc2nn(-c3ccc(Cl)cc3)c(=S)s2)ccc1Cl	4%	u	11µM*	u	u	i	3.7µM*	u	u	45%
CC(C)(C)c1ccc(/C=C2\SC(=O)N(CCNC(=O)c3cccc(S(=O)(=O)N4CCOCC4)c3)C2=O)cc1	-19%	-3%	13µM*	-11%	-24%	u	7.3µM*	u	u	18%
Cc1cccc(N2CCN(C(=O)c3cn(C)c(=O)c4c3c3ccccc3n4C)CC2)c1C	-21%	u	10µM*	u	18µM*	i	u	u	21µM*	50%
CCc1ccc(CNC(=O)c2cccc(-n3cnc4cccnc43)c2C)cc1	-15%	x	0%	x	x	x	x	x	x	x
Cc1ccc(NS(=O)(=O)c2ccc3c(c2)CC(C)N3C(=O)C2CCC2)cc1Cl (configuration not stated)	-18%	x	u	u	x	i	x	x	x	x
Cc1ccc(NC(=O)C2(c3ccc([N+](=O)[O-])cc3)CCCC2)cc1	1%	-18%	u	x	0%	i	-28%	-9%	-10%	0%
O=S(=O)(c1cc(F)ccc1F)N1CCN(c2ncnc3ccccc23)CC1	-39%	u	13µM*	x	u	i	8.2µM*	-27%	-15%	-4%
COc1cc(-c2noc(-c3ccc(NCC4CCCO4)c([N+](=O)[O-])c3)n2)cc(OC)c1OC (configuration not stated)	-18%	x	-1%	-10%	x	i	x	x	x	x
O=C(CCC(=O)N1CCN(S(=O)(=O)c2ccc3ccccc3c2)CC1)Nc1cc(Cl)cc(Cl)c1	-22%	-5%	7.1µM*	x	-14%	i	u	-22%	-16%	-9%
Cc1oc2c(c1C(=O)N1CCC(C)CC1)C(=O)c1ccccc1C2=O	5µM*	21µM*	4µM*	25µM*	23µM*	18µM*	3.7µM*	5.8µM*	12µM*	21µM*
CCn1c(-c2cccc(OC)c2)nc2cc(NC(C)=O)cc(C(=O)N3CCC[C@H]3C(=O)OC)c21	x	x	x	x	x	i	x	x	x	x
O=C(c1cccs1)N1CCc2c([nH]c3ccccc23)C1c1ccccn1 (configuration not stated)	-22%	-1%	-4%	-12%	-9%	i	x	x	x	x
O=C(O)[C@@H](O)[C@H](O)[C@H](O)[C@@H](O)C(=O)O (tested in a mixture with another compound)	x	x	x	x	x	i	x	x	x	x
Cc1cc(C)cc(NC(=O)c2cc(S(=O)(=O)N3CCCC3)ccc2F)c1	-9%	x	0%	-34%	x	i	x	x	x	x
COc1ccc(OC)c(Nc2nc(NCc3ccco3)nc(N)c2[N+](=O)[O-])c1	-19%	-3%	u	u	-2%	i	x	x	x	x
Cc1ccc(N2C(=O)CSC23C(=O)N(CC(=O)Nc2ccc(C)cc2C)c2ccccc23)cc1 (configuration not stated)	-24%	x	-19%	4%	x	i	x	x	x	x
Cc1ccc2c(C)ccc(O)c2n1	-6%	0%	7.1µM*	-27%	-2%	i	-3%	0%	-23%	-21%
Cc1ccccc1OCC(=O)Nc1ccc2[nH]c(=O)sc2c1	-27%	x	-17%	-23%	x	i	x	x	x	x
O=C(O)c1cc(-c2ccc(-c3c(-c4ccc5c(c4)OCO5)noc3-c3ccsc3)cc2)nc2ccccc12	-23%	15%	u	36%	-5%	i	16µM*	u	18µM*	71%
CCCc1nnc(NC(=O)C(CC)OC(=O)c2cc(C)nc3ccccc23)s1 (configuration not stated)	5%	-1%	u	5%	2%	i	u	1%	8%	5%
Cc1nn2c(NCc3ccccn3)c3c(nc2c1-c1ccccc1)CCC3	-30%	-13%	11µM*	u	-29%	u	u	u	u	25%
CC[C@@H](CC1CCCCC1)C(=O)N(Cc1ccccc1)c1ccccc1	-23%	-4%	2.5µM*	-17%	-4%	i	-17%	u	u	9%
CC(=O)NS(=O)(=O)c1ccc(NC(=O)C(Sc2ccccc2)c2ccccc2)cc1 (configuration not stated)	9%	10%	3%	-16%	5%	i	x	x	x	x

Screening data deposited in PubChem BioAssay by National Center for Advancing Translational Sciences (NCATS).
